Rows were chosen to be rich in hits. Some 1.2% of all compounds tested hit in one or more screens of this group.
Pin1 inh: human Pin1 inhibition. Q13526. Pin1 FP peptide displacement, HiFluor488, 10 min. Potency, µM (titrated, usually from 115 µM), for inactives: top-dose activity, negative = inhibition, actives largely listed as inhibitors. actives 0.009% (n = 390,000). AID 504891; active = well fitted inhibition curve with a large enough effect in the polarisation, with a control signal flat, not every such curve was filed as active; inconclusive = small, poorly fitted or top-dose-only effect, or effect the other way, or a change in a side signal; inactive = no such curve, though single readings can be large or run the other way; the % refers to the polarisation; also: potency is read from the fitted curve at half-maximal effect
hERG WT inh: KCNH2 (human, wildtype) channel inhibition. Q12809. U2OS, BacMam KCNH2, thallium flux FluxOr; hits give low values. activity change, % at 1.84 µM. actives 0.37% (n = 340,000);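 active = maximum activity change below -70%; inconclusive = maximum activity change between -70% and -50%; inactive = maximum activity change above -50%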
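U2OS cells transduced with wild-type KCNH2 virus are loaded with FluxOr dye for 45 min, and thallium flux is measured in kinetic reads before and after stimulation buffer. Rate constants are normalized to DMSO controls.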
KAT2A inh: GCN5L2 (KAT2A) acetyltransferase inhibition. Q92830. GCN5L2 HAT assay, ThioGlo1 CoA-SH fluorescence. AID 504327. Potency, µM (top dose mostly 58.9 µM), inactives show at the highest dose activity change, negative = inhibition, hits mostly inhibitors. actives 0.21% (n = 390,000); also: potency is read from the fitted curve at half-maximal effect
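Preincubate 20nM GCN5L2 with compound 15 min, RT → add 50uM ThioGlo1 + 75uM H3(1-25) + 70uM acetyl-CoA → read fluorescence 0 and 20 min. Primary qHTS; fluorescent artifacts likely.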
KCNH2 3.1 inh: inhibitors of human KCNH2 3.1 potassium channel isoform | U2OS KCNH2 3.1, thallium flux FluxOr; hits give low values | activity change, % (tested at about 1.8 µM) | actives 0.95% (n = 340,000);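 active = maximum activity change below -70%; inconclusive = maximum activity change from -70% to -50%; inactive = maximum activity change above -50%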;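 also: thallium influx rate constant from kinetic fluorescence after stimulation buffer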
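Normalized rate constant (relative to positive and negative DMSO controls) derived from a 2 min kinetic fluorescence read after stimulation; U2OS cells expressing the 3.1 isoform via virus at 1.77 x 10^8 /mL.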
RGS4 inhibitor: human RGS4 inhibition. Transcreener GDP fluorescence polarization, RGS4-accelerated GTP hydrolysis. actives 0.039% (n = 390,000). Potency, µM (highest dose often 114 µM), inactives show top-dose activity change, negative = inhibition, hits mostly inhibitors. P49798; also: potency is read from the fitted curve at half-maximal effect; nearly all actives have a fitted effect of over 75% in size
Target sequence (P49798 whole entry, looked up): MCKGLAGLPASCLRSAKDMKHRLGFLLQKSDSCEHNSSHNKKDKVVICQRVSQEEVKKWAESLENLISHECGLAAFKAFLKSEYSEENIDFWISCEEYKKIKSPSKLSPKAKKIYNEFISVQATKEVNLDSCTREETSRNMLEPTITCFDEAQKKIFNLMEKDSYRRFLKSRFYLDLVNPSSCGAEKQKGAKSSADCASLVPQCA
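MLSMR compounds (23 nl, pin-transferred) preincubated 10 min at room temperature with a 500nM (2x) first reagent, then RGS4 at 900nM (2x) plus Transcreener GDP mix added; fluorescence polarization (620/688 nm) read before and after 90 min at 30 °C.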
PGK inhibitor: T. brucei PGK inhibition. P07378. PGK/GAPDH coupled, Kinase-Glo luminescence, 60 min. Potency, µM (titrated, usually from 57.5 µM), for the others: at the highest dose activity change, negative = inhibition, actives largely listed as inhibitors. actives 0.043% (n = 380,000). AID 602233; also: potency is read from the fitted curve at half-maximal effect; nearly all actives have a fitted effect of over 60% in size
Target sequence (P07378 whole entry, looked up): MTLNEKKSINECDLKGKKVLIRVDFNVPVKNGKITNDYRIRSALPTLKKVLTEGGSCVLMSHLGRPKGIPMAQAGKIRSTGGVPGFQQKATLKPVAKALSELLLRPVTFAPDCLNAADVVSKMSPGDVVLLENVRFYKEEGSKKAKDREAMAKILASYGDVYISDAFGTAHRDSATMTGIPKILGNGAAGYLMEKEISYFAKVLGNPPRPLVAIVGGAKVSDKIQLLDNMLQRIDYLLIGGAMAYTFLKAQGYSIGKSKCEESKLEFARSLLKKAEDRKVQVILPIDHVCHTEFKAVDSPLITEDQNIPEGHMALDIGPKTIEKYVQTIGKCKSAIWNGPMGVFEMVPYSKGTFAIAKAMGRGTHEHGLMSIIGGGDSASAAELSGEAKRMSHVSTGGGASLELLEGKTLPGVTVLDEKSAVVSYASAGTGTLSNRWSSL
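Recombinant glycosomal PGK reaction used 1,3-bisphosphoglycerate generated in-well by GAPDH (100nM final) in 100mM TEA pH 7.6, 5mM MgCl2, 0.01% Tween-20. After 60 minutes at room temperature, ATP was read by Kinase-Glo Plus luminescence end-point.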
Numbers without * were called inactive. Unless noted, calls follow the shape of the dose curve; as a rule, active = well fitted curve in the direction sought with a large enough effect; inconclusive = small, poorly fitted or top-dose-only effect, or another doubt; inactive = no such curve, though single readings can be large; an effect the other way counts as inactive or inconclusive. % is scaled to controls: 0 for no effect and ±100 for the full control effect.

Results for C/C=C(\C)C(=O)NCCN1C2=NC[C@@H](Cc3ccccc3)N2C[C@@H]1Cc1ccc(OC)cc1 ?
Pin1 inh: 0%; hERG WT inh: 4; KCNH2 3.1 inh: -20; RGS4 inhibitor: 17%; PGK inhibitor: -9%

Results for Cc1ccc(N(C(C)C(=O)Nc2cc(Cl)ccc2Oc2ccccc2)S(C)(=O)=O)cc1 (configuration not stated) ?
Pin1 inh: -10%; hERG WT inh: 5; KAT2A inh: 2%; KCNH2 3.1 inh: -72*; RGS4 inhibitor: -19%; PGK inhibitor: -1%

What do the screens show for `COc1cc(N)c(Cl)cc1C(=O)N[C@H]1CCN(CCCOc2ccc(F)cc2)C[C@H]1OC`?
Pin1 inh: 0%; hERG WT inh: -70*; KAT2A inh: 0%; KCNH2 3.1 inh: -84*; RGS4 inhibitor: -7%; PGK inhibitor: -8%

What do the screens show for `Cc1ccc(-n2nc(CO)c(C(=O)NC(C)c3ccccc3)n2)cc1C` (configuration not stated)?
Pin1 inh: 0%; KAT2A inh: -4%; RGS4 inhibitor: 17%; PGK inhibitor: inactive

What do the screens show for `CCN(CC)CC(=O)N1c2ccccc2Sc2ccccc21`?
Pin1 inh: -8%; hERG WT inh: 2; KAT2A inh: 0%; KCNH2 3.1 inh: 18; RGS4 inhibitor: -8%; PGK inhibitor: -1%

How did Nc1nc(CN2CCN(Cc3ccccc3)CC2)nc(Nc2ccccc2)n1 do in these assays?
Pin1 inh: -3%; hERG WT inh: 43; KAT2A inh: -1%; KCNH2 3.1 inh: -40; RGS4 inhibitor: -15%; PGK inhibitor: inactive

What do the screens show for `O=C(NCCCN1CCOCC1)c1ccccc1N1C(=O)[C@@H]2Cc3c([nH]c4ccccc34)C(c3ccc(F)cc3)N2C1=O` (some centres not stated)?
Pin1 inh: -3%; hERG WT inh: -43; KAT2A inh: -13%; KCNH2 3.1 inh: -82*; RGS4 inhibitor: 4%; PGK inhibitor: -1%

What do the screens show for `CCc1c(C)nc2[nH]nc(-c3ccccc3C)n2c1=O`?
Pin1 inh: 0%; hERG WT inh: -1; KAT2A inh: 4%; KCNH2 3.1 inh: -193*; RGS4 inhibitor: inconclusive; PGK inhibitor: -9%

What do the screens show for `CCCCOc1ccc(CN(CCO)CCO)cc1[N+](=O)[O-]`?
Pin1 inh: -2%; hERG WT inh: -3; KAT2A inh: -4%; KCNH2 3.1 inh: 10; RGS4 inhibitor: 4%; PGK inhibitor: -3%

Results for CCc1ccc(OCc2cc(=O)n3cc(C)sc3n2)cc1 ?
Pin1 inh: -6%; KAT2A inh: 0%; RGS4 inhibitor: 10%; PGK inhibitor: -2%

Results for CCOc1ccc(NC(=O)N2CCOc3ccccc32)cc1 ?
Pin1 inh: 4%; KAT2A inh: -5%; RGS4 inhibitor: 4%; PGK inhibitor: -6%

Results for O=C(CCCCCn1c(=S)[nH]c2cc3c(cc2c1=O)OCO3)NCCc1ccccc1 ?
Pin1 inh: 9%; hERG WT inh: -13; KAT2A inh: -3%; KCNH2 3.1 inh: -87*; RGS4 inhibitor: -2%; PGK inhibitor: 0%

What do the screens show for `CCN(CC)C(=O)c1sc2c(c1C)c(=O)n(-c1ccccc1)c(=O)n2Cc1c(C)cc(C)cc1C`?
Pin1 inh: -6%; KAT2A inh: -3%; RGS4 inhibitor: -9%; PGK inhibitor: 0%

What do the screens show for `Cc1nc(N/N=C/c2cccnc2)cc(N2CCOCC2)n1`?
hERG WT inh: 2; KCNH2 3.1 inh: -10; PGK inhibitor: inactive

What do the screens show for `COCCOCC(=O)Nc1ccc(S(=O)(=O)Nc2cc(C)nc(C)n2)cc1`?
Pin1 inh: -4%; hERG WT inh: -108*; KAT2A inh: -4%; KCNH2 3.1 inh: 12; RGS4 inhibitor: -29%; PGK inhibitor: -9%

What do the screens show for `CCc1ccccc1N(C)S(=O)(=O)c1ccc2[nH]cc(C(=O)N3CCc4ccccc43)c(=O)c2c1`?
Pin1 inh: 18%; hERG WT inh: -24; KAT2A inh: -5%; KCNH2 3.1 inh: -85*; RGS4 inhibitor: 5%; PGK inhibitor: 0%

What do the screens show for `CCOC(=O)N1CCC2CC1c1cc(-c3cccc(OC)c3)ccc12` (configuration not stated)?
Pin1 inh: inconclusive; hERG WT inh: -116*; KCNH2 3.1 inh: -15; RGS4 inhibitor: 2%; PGK inhibitor: inactive

What do the screens show for `CCOc1ccc(N2CC(C(=O)Nc3ccc(N4CCOCC4)cc3)CC2=O)cc1` (configuration not stated)?
Pin1 inh: -9%; hERG WT inh: -104*; KAT2A inh: -6%; KCNH2 3.1 inh: 14; RGS4 inhibitor: -28%; PGK inhibitor: -3%

How did COc1cccc(CN(C(=O)c2oc3ccc(Br)cc3c2C)C2CCS(=O)(=O)C2)c1 (configuration not stated) do in these assays?
Pin1 inh: 33%; KAT2A inh: -12%; RGS4 inhibitor: 17%; PGK inhibitor: inactive

What do the screens show for `COc1cccc(C(=O)NC(C)C(c2cccs2)N2CCN(C)CC2)c1` (configuration not stated)?
Pin1 inh: -1%; hERG WT inh: -5; KAT2A inh: -2%; KCNH2 3.1 inh: -72*; RGS4 inhibitor: 31%; PGK inhibitor: -1%

Results for O=S(=O)(NCC(c1cccs1)S(=O)(=O)c1ccccc1)c1ccc(F)cc1 (configuration not stated) ?
Pin1 inh: -1%; KAT2A inh: -5%; RGS4 inhibitor: -39%; PGK inhibitor: -8%

How did N#Cc1ccc(C23CC4(C2)[C@H](CN(P(=O)(c2ccccc2)c2ccccc2)[C@@H]4c2ccccc2)C3c2ccc(Cl)nc2)cc1 (some centres not stated) do in these assays?
Pin1 inh: 6%; hERG WT inh: -12; KAT2A inh: -20%; KCNH2 3.1 inh: -33; RGS4 inhibitor: 4%; PGK inhibitor: -1%

Results for Oc1ccc(Nc2nc(N3CCCC3)c3ccccc3n2)cc1 ?
Pin1 inh: inconclusive; hERG WT inh: -1; KAT2A inh: -6%; KCNH2 3.1 inh: -87*; RGS4 inhibitor: inconclusive; PGK inhibitor: -6%

How did O=C(COc1ccccc1C(=O)N/N=C\c1ccc(O)c(O)c1)N/N=C/c1ccc(O)c(O)c1 do in these assays?
Pin1 inh: inconclusive; hERG WT inh: -3; KAT2A inh: -21%; KCNH2 3.1 inh: -21; RGS4 inhibitor: -20%; PGK inhibitor: 2.2µM*

Results for CN1CCN(CC(=O)Nc2sc3c(c2C(=O)Nc2ccccc2)CCCC3)CC1 ?
Pin1 inh: 1%; hERG WT inh: -92*; KAT2A inh: -12%; KCNH2 3.1 inh: -95*; RGS4 inhibitor: -8%; PGK inhibitor: 4%

Results for Cc1cc(Cl)ccc1OCC(O)CNCCc1ccc(S(N)(=O)=O)cc1 (configuration not stated) ?
Pin1 inh: 1%; hERG WT inh: inconclusive; KAT2A inh: -3%; KCNH2 3.1 inh: -98*; RGS4 inhibitor: 18%

Source: PubChem
